Reference: PubChem BioAssay (NCATS)
Results filed as inconclusive are left out. Activity calls are given as the source filed them. Calls come from the whole dose curve; as a rule, active = well fitted curve in the direction sought with a large enough effect; inconclusive = small, poorly fitted or top-dose-only effect, or another doubt; inactive = no such curve, though single readings can be large; an effect the other way counts as inactive or inconclusive.

Legend:
[1] = Quantitative High-Throughput drug screen in 47 multiple myeloma cell lines against the NCATS MIPE library collection: FR4_PLB cell viability assay (AID 1918924; note: nearly all actives have a fitted effect of over 35% in size)
Method in brief: (§1)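 Myeloma cell lines, 500 cells per well, exposed to MIPE 4.0 library compounds for 48 h at 37C, 5% CO2. Viability from ATP by CellTiter-Glo luminescence; normalised to DMSO (100%) and media-only (0%) wells.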

[2] = Quantitative High-Throughput drug screen in 47 multiple myeloma cell lines against the NCATS MIPE library collection: AMO1_DSMZ cell viability assay (AID 1918927; note: nearly all actives have a fitted effect of over 30% in size)
Method in brief: (§2)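 Approved and investigational drugs from MIPE 4.0 were added by pin tool to 500 cells per well. After 48 hours at 37C, ATP-based CellTiter-Glo luminescence indicated remaining viability.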

[3] = Quantitative High-Throughput drug screen in 47 multiple myeloma cell lines against the NCATS MIPE library collection: ARP1_JJKsccF8 cell viability assay (AID 1918928; note: nearly all actives have a fitted effect of over 40% in size)
Method in brief: (§3)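 Luminescence from CellTiter-Glo, taken after 5 min at room temperature, reports cellular ATP as viability. Cells (500 per well) had been treated 48 h at 37 °C with MIPE 4.0 compounds, scaled between DMSO and medium-only controls.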

[4] = Quantitative High-Throughput drug screen in 47 multiple myeloma cell lines against the NCATS MIPE library collection: ARD_JJKsccE7 cell viability assay (AID 1918929)
Method in brief: as §2

[5] = Quantitative High-Throughput drug screen in 47 multiple myeloma cell lines against the NCATS MIPE library collection: KMM1_JCRB cell viability assay (AID 1918960); note: nearly all actives have a fitted effect of over 30% in size
Method in brief: as §3

[6] = Quantitative High-Throughput drug screen in 47 multiple myeloma cell lines against the NCATS MIPE library collection: JJN3_DSMZ cell viability assay (AID 1918966; note: nearly all actives have a fitted effect of over 50% in size)
Method in brief: as §2

[7] = Quantitative High-Throughput drug screen in 47 multiple myeloma cell lines against the NCATS MIPE library collection: H1112_PLB cell viability assay (AID 1918967; note: nearly all actives have a fitted effect of over 30% in size)
Method in brief: as §2

[8] = Quantitative High-Throughput drug screen in 47 multiple myeloma cell lines against the NCATS MIPE library collection: KMS27_JCRB cell viability assay (AID 1918970); conditions: KMS27 myeloma cells, CellTiter-Glo ATP viability, 48 h; viability (% of DMSO): at 45.8 µM (top of the series); note: nearly all actives have a fitted effect of over 30% in size
Method in brief: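 Luminescent ATP read-out (CellTiter-Glo, 5 min at room temperature) after 48 h compound exposure of 500 KMS27_JCRB cells per well; DMSO wells define full viability and media-only wells zero.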

[9] = Quantitative High-Throughput drug screen in 47 multiple myeloma cell lines against the NCATS MIPE library collection: KMS12BM_JCRB cell viability assay (AID 1918971); note: nearly all actives have a fitted effect of over 35% in size
Method in brief: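 Relative luminescence from CellTiter-Glo served as the viability signal, referenced to DMSO-treated (100%) and cell-free medium (0%) controls. Treatment lasted 48 hours at 37C with 500 cells per well.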

[10] = Quantitative High-Throughput drug screen in 47 multiple myeloma cell lines against the NCATS MIPE library collection: KMS12PE_JCRB cell viability assay (AID 1918972); note: nearly all actives have a fitted effect of over 30% in size
Method in brief: as §1

[11] = Quantitative High-Throughput drug screen in 47 multiple myeloma cell lines against the NCATS MIPE library collection: Karpas620_DSMZ cell viability assay (AID 1918959); note: nearly all actives have a fitted effect of over 30% in size
Method in brief: as §1

[12] = Quantitative High-Throughput drug screen in 47 multiple myeloma cell lines against the NCATS MIPE library collection: Karpas417_ECACC cell viability assay (AID 1918961); conditions: Karpas417 myeloma viability, CellTiter-Glo ATP luminescence, 48 h; viability (% of DMSO): at 45.8 µM (top of the series)
Method in brief: as §1

[13] = Quantitative High-Throughput drug screen in 47 multiple myeloma cell lines against the NCATS MIPE library collection: KHM11_PLB cell viability assay (AID 1918962); note: nearly all actives have a fitted effect of over 35% in size
Method in brief: as §1

[14] = Quantitative High-Throughput drug screen in 47 multiple myeloma cell lines against the NCATS MIPE library collection: JIM3_ECACC cell viability assay (AID 1918963; note: nearly all actives have a fitted effect of over 35% in size)
Method in brief: as §1

[15] = Quantitative High-Throughput drug screen in 47 multiple myeloma cell lines against the NCATS MIPE library collection: JIM1_ECACC cell viability assay (AID 1918964)
Method in brief: as §2

[16] = Quantitative High-Throughput drug screen in 47 multiple myeloma cell lines against the NCATS MIPE library collection: EJM_DSMZ cell viability assay (AID 1918926; note: nearly all actives have a fitted effect of over 30% in size)
Method in brief: as §2

[17] = Quantitative High-Throughput drug screen in 47 multiple myeloma cell lines against the NCATS MIPE library collection: INA6_PLB cell viability assay (AID 1918965; note: nearly all actives have a fitted effect of over 55% in size)
Method in brief: as §1

[18] = Quantitative High-Throughput drug screen in 47 multiple myeloma cell lines against the NCATS MIPE library collection: Karpas25_ECACC cell viability assay (AID 1918968; note: nearly all actives have a fitted effect of over 35% in size)
Method in brief: as §2

[19] = Quantitative High-Throughput drug screen in 47 multiple myeloma cell lines against the NCATS MIPE library collection: KMS20_JCRB cell viability assay (AID 1918973); note: nearly all actives have a fitted effect of over 45% in size
Method in brief: as §2
Potency is the fitted concentration of half-maximal effect.

CC[C@]1(O)C[C@H]2CN(CCC3=c4ccccc4=N[C]3[C@@](C(=O)OC)(c3cc4c(cc3OC)N(C)[C@H]3[C@@](O)(C(N)=O)[C@H](O)[C@]5(CC)C=CCN6CC[C@]43[C@@H]65)C2)C1
active: Potency [2] 0.833 µM | Potency [3] 0.0105 µM | Potency [4] 0.118 µM | Potency [5] 0.105 µM | Potency [6] 0.372 µM | Potency [7] 0.0332 µM | Potency [8] 0.296 µM | Potency [9] 0.0047 µM | Potency [10] 0.132 µM
inactive: Potency [1]

CC(C)[C@H](O)C(=O)N[C@@H](C)C(=O)N[C@@H]1C(=O)N(C)CCc2ccccc21
active: Potency [12] 0.0021 µM
inactive: Potency [1] | Potency [2] | Potency [3] | Potency [4] | Potency [11] | Potency [5] | Potency [13] | Potency [14] | Potency [15] | Potency [7] | Potency [8] | Potency [10]

CN[C@@H]1[C@@H](O)[C@@H](O[C@@H]2[C@@H](O)[C@H](O[C@H]3O[C@H](CN)[C@@H](O)[C@H](O)[C@@H]3O)[C@@H](N)C[C@@H]2NC(=O)[C@@H](O)CN)OC[C@]1(C)O
inactive: Potency [1] | Potency [16] | Potency [2] | Potency [4] | Potency [11] | Potency [5] | Potency [12] | Potency [15] | Potency [17] | Potency [6]

CCC[C@H](N[C@@H](C)C(=O)N1[C@@H]2CCCC[C@H]2C[C@H]1C(=O)O)C(=O)OCC
active: Potency [14] 14.8 µM | Potency [8] 14.8 µM | Potency [10] 6.62 µM
inactive: Potency [1] | Potency [16] | Potency [11] | Potency [17] | Potency [7] | Potency [18]

C[C@@H](NC(=O)c1ncnc(N)c1Cl)c1ncc(C(=O)Nc2cc(C(F)(F)F)c(Cl)cn2)s1
active: Potency [1] 14.8 µM | Potency [2] 10.5 µM | Potency [11] 26.4 µM | Potency [12] 2.96 µM | Potency [13] 5.26 µM | Potency [14] 13.2 µM | Potency [6] 18.7 µM
inactive: Potency [16]

CCn1c(-c2nonc2N)nc2cncc(CNC3CCNCC3)c21
inactive: Potency [1] | Potency [16] | Potency [9]
active: Potency [3] 10.5 µM | Potency [13] 2.64 µM | Potency [14] 2.96 µM | Potency [6] 5.26 µM | Potency [18] 8.33 µM | Potency [8] 2.09 µM | Potency [10] 1.05 µM

CO[C@H]1/C=C\O[C@@]2(C)Oc3c(C)c(O)c4c(O)c(c(C=NN5CCN(C6CCCC6)CC5)c(O)c4c3C2=O)NC(=O)C(C)=CC=C[C@H](C)[C@H](O)[C@@H](C)[C@@H](O)[C@@H](C)[C@H](OC(C)=O)[C@H]1C
active: Potency [1] 0.372 µM | Potency [16] 0.833 µM | Potency [3] 10.5 µM | Potency [4] 1.05 µM | Potency [11] 0.264 µM | Potency [13] 0.118 µM | Potency [6] 6.62 µM | Potency [18] 0.0235 µM | Potency [9] 6.62 µM

CSc1cccc(Nc2ncc3cc(-c4c(Cl)cccc4Cl)c(=O)n(C)c3n2)c1
inactive: Potency [7]
active: Potency [1] 0.372 µM | Potency [16] 6.62 µM | Potency [3] 1.87 µM | Potency [5] 0.059 µM | Potency [12] 0.0264 µM | Potency [13] 0.0332 µM | Potency [17] 0.059 µM | Potency [6] 3.32 µM | Potency [8] 0.0662 µM | Potency [9] 1.32 µM | Potency [10] 0.059 µM

O=C(O)c1nc(=O)[nH]c(=O)[nH]1
inactive: Potency [1] | Potency [16] | Potency [2] | Potency [4] | Potency [11] | Potency [5] | Potency [13] | Potency [17] | Potency [7] | Potency [18] | Potency [10]

O=C(NCCCCN1CCOCC1)c1cc2ccccc2o1
inactive: Potency [1] | Potency [16] | Potency [3] | Potency [4] | Potency [11] | Potency [5] | Potency [13] | Potency [14] | Potency [6] | Potency [7] | Potency [8] | Potency [10]
active: viability (% of DMSO) [12] 159% | Potency [9] 0.0743 µM

COc1ccc(-c2oc3c(CC=C(C)C)c(O)cc(O)c3c(=O)c2O)cc1
active: Potency [1] 20.9 µM | Potency [16] 18.7 µM | Potency [17] 16.6 µM | Potency [6] 18.7 µM | Potency [7] 16.6 µM | Potency [18] 14.8 µM
inactive: Potency [4] | Potency [11] | Potency [5] | Potency [14] | Potency [15] | Potency [8]

NCC1CCC(C(=O)O)CC1 (configuration not stated)
inactive: Potency [1] | Potency [16] | Potency [2] | Potency [3] | Potency [11] | Potency [5] | Potency [14] | Potency [17] | Potency [7] | Potency [18] | Potency [8] | Potency [10]
active: Potency [13] 4.18 µM

CC[C@H](CC#N)OC(=O)N[C@@H](C)c1cccc(NC(=O)Nc2ccc(-c3cnco3)c(OC)c2)c1
active: Potency [1] 1.48 µM | Potency [16] 11.8 µM | Potency [2] 0.418 µM | Potency [4] 14.8 µM | Potency [11] 18.7 µM | Potency [5] 0.418 µM | Potency [14] 1.32 µM | Potency [15] 13.2 µM | Potency [17] 1.05 µM | Potency [8] 14.8 µM | Potency [9] 1.48 µM | Potency [10] 14.8 µM

N#Cc1c(N(CC(=O)O)CC(=O)O)sc(C(=O)O)c1CC(=O)O
active: Potency [2] 8.33 µM | Potency [15] 5.9 µM | Potency [17] 14.8 µM | Potency [18] 18.7 µM | Potency [19] 16.6 µM
inactive: Potency [1] | Potency [16] | Potency [12] | Potency [13]
